The list is not random: actives were taken first. Their share in the collection is about 4.9%.
Mdm2-MdmX inh: inhibitors of human Mdm2-MdmX association, primary screen, cell-based, luminescence, split luciferase, SaOS-2, uHTS | Protein Mdm4 (Homo sapiens) + E3 ubiquitin-protein ligase Mdm2 (Homo sapiens), … | SaOS-2 split-luciferase Mdm2/MdmX complementation | inhibition, % at 8 µM | hit rate 3% among 330,000 | AID 485346, 2010;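 active means inhibition of at least 50% at 8 µM in the primary screen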
Beta apoptosis: inhibitors of cytokine-induced beta cell apoptosis, primary screen, luminescence; INS-1E cytokine-induced death, ATP luminescence, 48 h; percent of positive-control rescue, neutral wells zero; protection from apoptosis, % (no concentration beside the values); hit rate 0.8% among 300,000; AID 435005, 2010;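 active means Every replicate reaches about 75%, or at least half do and their mean reaches it too, limit read from the data; inconclusive means At least half of replicates reach the limit but their mean does not; inactive means Under half of replicates reach the limit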;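 further: 0% = cytokine-treated negative control wells and 100% = positive control rescue; higher means more ATP so stronger rescue from cytokine killing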
PP5 primary: PP5 phosphatase inhibitors, primary screen, biochemical, fluorescence; inhibition, % at 6.7 µM; purified PP5c, OMFP substrate fluorescence; hit rate 0.18% among 320,000; Serine/threonine-protein phosphatase 5 (Homo sapiens), P53041; AID 1987, 2009;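 active means inhibition above the campaign's mean inhibition across all tested compounds plus 3 SD, cut at about 9.5% in these data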;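 further: 0% = DMSO only and 100% = 100 µM cantharidin control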
Target sequence (P53041 whole entry, looked up): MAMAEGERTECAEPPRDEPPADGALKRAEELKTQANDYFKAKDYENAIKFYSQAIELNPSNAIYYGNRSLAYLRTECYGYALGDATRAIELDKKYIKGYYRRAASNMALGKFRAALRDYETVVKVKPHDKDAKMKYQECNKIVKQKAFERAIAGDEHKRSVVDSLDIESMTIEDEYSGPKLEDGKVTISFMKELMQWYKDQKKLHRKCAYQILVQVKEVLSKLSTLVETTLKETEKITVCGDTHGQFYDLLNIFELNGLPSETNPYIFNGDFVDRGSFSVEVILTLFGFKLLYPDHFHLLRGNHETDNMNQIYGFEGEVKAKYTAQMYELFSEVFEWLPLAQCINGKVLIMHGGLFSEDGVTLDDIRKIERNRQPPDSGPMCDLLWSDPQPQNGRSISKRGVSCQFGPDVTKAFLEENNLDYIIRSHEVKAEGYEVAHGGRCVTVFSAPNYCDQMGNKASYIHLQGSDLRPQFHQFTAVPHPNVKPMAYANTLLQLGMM
PP1 inh: PP1-alpha phosphatase inhibitors, primary screen, counter-screen for PP5 inhibitor project, biochemical, fluorescence, OMFP substrate, single point. purified PP1alpha. inhibition, % at 6.7 µM. hit rate 0.9% among 320,000;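 active means inhibition above the mean inhibition of all tested compounds plus 3 SD, computed separately for each screening campaign, cut at about 15% in these data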
Calb FLC: C. albicans growth inhibition with fluconazole, primary screen, CaCi-2 strain, Alamar Blue fluorescence; C. albicans CaCi-2 (fluconazole-resistant clinical isolate) + fluconazole, 48 h; growth inhibition, % (concentration not given with the values); hit rate 0.57% among 300,000; AID 1979, 2009;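 active means growth inhibition above about 58% in most replicates, limit read from the data, passing the limit was not always enough; inconclusive means exactly half the replicates above a set limit; inactive means most replicates below a set limit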;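 further: all wells also contain fluconazole at 8 µg/ml as a sub-toxic cotreatment; 0% = median of DMSO wells and 100% = median of geldanamycin control wells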
CSC inhib: cancer stem cell viability inhibitors, primary screen, luminescence | cancer stem cell-like cells viability | inhibition, % at 7.5 µM | hit rate 1.1% among 300,000; in the data active means inhibition above about 75%; inconclusive means no clear call, values can overlap the other calls; tested in HMLE shEcad cells
Mdm2 MdmX conf: Mdm2-MdmX complex disruptors, retested hits, confirmation, luminescence, single concentration; shares compounds with Mdm2-MdmX inh; Mdm2-MdmX binding, luminescent assay; inhibition, % at 8 µM; hit rate 55% among 10,000; in the data active means inhibition above about 40%
Full FLuc ctr: full-length luciferase signal inhibition, confirmation, counter-screen for Mdm2/MdmX interaction inhibitor project, cell-based, single concentration, SaOS-2 | hit rate 77% among 6,200 | shares compounds with Mdm2-MdmX inh | inhibition, % at 8 µM | AID 504607, 2011 | SaOS-2 full-length luciferase counterscreen, luminescence;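 active means mean inhibition at 8 µM reaching about 37%, which flags the compound as non-specific, limit read from the data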;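 further: p53-null SaOS-2 cells with luciferase driven by a doxycycline-inducible promoter; compound on cells about two nights before reading with doxycycline added after day one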
Active calls of the source: *; ? = inconclusive; nt = no result given.

SMILES	Mdm2-MdmX inh	Beta apoptosis	PP5 primary	PP1 inh	Calb FLC	CSC inhib	Mdm2 MdmX conf	Full FLuc ctr
Cn1nc([N+](=O)[O-])nc1S(C)(=O)=O	-6	nt	nt	nt	0	nt	nt	nt
CC1CCCCC1NC(=O)c1cc(S(=O)(=O)N2CCCCC2)ccc1N1CCOCC1 (stereo not drawn)	-14	9	0	-1	nt	nt	nt	nt
O=C1C=C(Nc2ccc(Cl)cc2Cl)CC(c2ccco2)C1 (stereo not drawn)	51*	-1	0	-2	12	49	53*	62*
Cc1ccc(CNC(=O)c2ccc3c(=O)n4c(-c5ccc(C)cc5)csc4nc3c2)cc1	57*	11	1	0	-12	nt	44*	90*
Cc1ccc(CNC(=O)C(=O)NCC2OCCN2C(=O)c2cccs2)cc1 (stereo not drawn)	-27	2	-1	0	2	-3	nt	nt
COc1cccc(C2=Nn3c(nnc3-c3ccccc3O)SC2)c1	20	10	3	7	6	12	nt	nt
N[C@@H](Cc1ccc(O)cc1)C(=O)Nc1ccc2ccccc2c1	-21	-4	5	4	nt	8	nt	nt
O=c1c(Cc2ccccc2)c(O)ccn1C1CCCCCCC1	10	-5	-1	-2	1	-11	nt	nt
CCC(C)NCC(=O)Nc1ccc(-c2nc3cc(NC(=O)CNC(C)CC)ccc3o2)cc1 (stereo not drawn)	100*	-1	-2	0	nt	19	42*	36
O=C(CCN1CCN(c2ccccc2)CC1)N/N=C/c1ccccc1O	60*	30	-1	-1	37	39	56*	56*
COc1cccc(C(=O)NCC(=O)NCc2cc(=O)n(C)c(=O)n2C)c1OC	7	2	2	1	nt	-5	nt	nt
Cc1sc2ncnc(SCC(=O)N3CCCC(C(F)(F)F)C3)c2c1C (stereo not drawn)	-34	nt	1	0	2	-1	nt	nt
CCOC(=O)C1=C(c2ccccc2)NC(=O)NC1c1ccc(O)c(Cl)c1 (stereo not drawn)	94*	nt	3	-3	-1	8	56*	30
COc1cc(/C=C(\C#N)c2ccccn2)ccc1OCC(=O)Nc1cccc(C(F)(F)F)c1	61*	-5	3	2	-28	37	52*	57*
Cc1cccc(/C=C/c2onc(C)c2S(=O)(=O)N2CCC(C(=O)N3CCC(C)CC3)CC2)c1	52*	1	1	6	-11	-18	11	nt
COc1ccc2c(CC(=O)Nc3cccc(S(=O)(=O)N4CCOCC4)c3)coc2c1	19	1	4	2	1	-2	nt	nt
CCCCCn1nc(C(=O)OCc2nnc(-c3ccccc3)o2)c2ccccc2c1=O	8	1	-2	0	-5	-16	nt	nt
O=C(N/N=C/c1cccnc1)C1CC1(c1ccccc1)c1ccccc1 (stereo not drawn)	31	-5	-2	1	8	-20	nt	nt
COc1ccc(C2c3c(-c4ccccc4O)n[nH]c3C(=O)N2Cc2ccco2)cc1OC (stereo not drawn)	12	-2	3	-3	-1	-14	nt	nt
CCc1ccc2c(c1)C1(NN=C(c3cccc4ccccc34)S1)C(=O)N2 (stereo not drawn)	78*	63	2	3	-1	9	75*	30
CCOC(=O)c1c(C)[nH]c(C(=O)N/N=C/c2cccc(OC)c2)c1C	53*	0	3	0	-15	50	39	nt
CCOc1cc2c3c(c1)C(C)=CC(C)(C)N3C(=O)C2=O	68*	18	3	4	-3	17	39	85*
COc1ccc(-c2c[n+](CC(=O)OC3CC(C)CCC3C(C)C)c3n2CCC3)cc1 (stereo not drawn)	63*	103*	-1	-3	88*	-2	31	57*
COc1ccc(NC(=O)c2c(N)cnn2C)cc1	-18	-1	1	-4	0	-5	nt	nt
COc1ccc(CCNc2cc(C)nc3c(-c4ccccc4)cnn23)cc1OC	68*	nt	4	1	2	nt	32	nt
SMILES	Mdm2-MdmX inh	Beta apoptosis	PP5 primary	PP1 inh	Calb FLC	CSC inhib	Mdm2 MdmX conf	Full FLuc ctr
CCCCCC1(C)NC(=S)N(c2ccccc2)N1 (stereo not drawn)	14	-3	0	4	nt	-2	nt	nt
CN1CCN(CCC=C2c3ccccc3Sc3ccc(S(=O)(=O)N(C)C)cc32)CC1	50*	-7	-1	-1	nt	-3	31	nt
COc1ccc(N=C2S/C(=C\c3ccc(N4CCOCC4)o3)C(=O)N2CCc2c[nH]c3ccccc23)cc1	95*	105*	2	-2	-6	-2	99*	2
O=C(Nc1ccc(N2CCN(C(=O)c3ccco3)CC2)cc1)c1ccc([N+](=O)[O-])cc1Cl	23	1	3	1	1	6	nt	nt
CCOC(=O)Cc1csc(NC(=O)CN2CCOCC2)n1	8	5	0	-6	-7	5	nt	nt
C=CCSc1nnc(NC(=O)c2nc(SCC)ncc2Cl)s1	9	6	4	1	30	10	nt	nt
CCOc1cc(S(=O)(=O)n2ccc(C)n2)ccc1Br	81*	nt	4	3	-25	5	-2	nt
CN(C)CCNC(=O)C(=O)Nc1ccc2c(c1)N(S(=O)(=O)c1cccs1)CCC2	51*	1	4	-3	4	22	72*	62*
Oc1[nH]c2ccc(Br)cc2c1N=NC(=S)N1CCOCC1	96*	108*	4	4	96*	?	98*	54*
COc1ccc(/C=N/n2c(=O)[nH]c3c([nH]c4ccc(Br)cc43)c2=O)cc1CN1CCOCC1	37	7	1	1	2	-16	nt	nt
CCN(CC(=O)NCc1ccc(F)cc1)C(=O)/C=C/c1ccc(OC)c(S(=O)(=O)NC(C)C)c1	56*	9	1	1	-6	57	55*	61*
CN1CCN(C2=Cc3ccccc3Sc3cc(F)ccc32)CC1	23	-2	2	3	-3	18	nt	nt
Cc1ccc(CN2C(=O)C(C)Nc3ncnc(N4CCN(c5ccccn5)CC4)c32)cc1 (stereo not drawn)	15	-6	4	13	-1	3	nt	nt
CCOC(=O)c1c(C)[nH]c(C(=O)OCC(=O)Nc2cc(C)c(Cl)cc2OC)c1C	54*	10	0	4	-4	7	19	nt
Cc1nc(CN(C)C(=O)c2ccccc2OC2CCN(S(C)(=O)=O)CC2)cs1	-13	-4	1	-4	-2	1	nt	nt

Source: PubChem BioAssay (several laboratories)
